This is an account of results in PubChem BioAssay (NCATS).

The structures appear in SMILES notation. Records with an inconclusive call do not appear. Entries that show only a call come without a potency. The source made the active and inactive calls. Calls follow the shape of the dose curve; as a rule, active = well fitted curve in the direction sought with a large enough effect; inconclusive = small, poorly fitted or top-dose-only effect, or another doubt; inactive = no such curve, though single readings can be large; an effect the other way counts as inactive or inconclusive.

The nature of test [1]: qHTS to identify inhibitors of the type 1 interferon - major histocompatibility complex class I in skeletal muscle: primary screen against the NCATS Mechanism Interrogation Plate v5.0 (MIPE) Libary (AID 1347411). Also: nearly all actives have a fitted effect of over 65% in size. Also: potency is read from the fitted curve at half-maximal effect. The settings on record: iHSKM cells + IFN-b, HiBiT-tagged MHC-I luminescence, 24 h; series mostly up to 45.8 µM. An outline of the steps: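 Seed engineered human myoblasts (HLA-B HiBit) in medium without dexamethasone containing 4 ng/ml IFN-beta; after 1 hr add compound titrations (top 46 uM final). Incubate 24 hrs at 37 C, lyse 10 min with HiBiT reagent, read luminescence.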

The target in test [2] is Calcium and integrin-binding protein 1 (Homo sapiens) (UniProt Q99828). Description: Primary qHTS for Identification of Calcium Integrin Binding Protein 1 (CIB1) Competitor (AID 1508620).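 Also: GST tagged CIB1 binding a fluorescein labelled alphaIIb integrin peptide tracer; top concentration of the series differs between compounds.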 The settings on record: CIB1-GST / FITC-alphaIIb peptide fluorescence polarization; series mostly up to 57.7 µM. An outline of the steps: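 Fluorescence polarization competition: CIB1-GST (1 uM final) preincubated with compound 15 min at room temperature, then FITC-labeled alphaIIb peptide (100 nM final) added for another 15 min. Polarization read at Ex 480/Em 540.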
Sequence of Calcium and integrin-binding protein 1 (Homo sapiens) (Q99828 whole entry, looked up): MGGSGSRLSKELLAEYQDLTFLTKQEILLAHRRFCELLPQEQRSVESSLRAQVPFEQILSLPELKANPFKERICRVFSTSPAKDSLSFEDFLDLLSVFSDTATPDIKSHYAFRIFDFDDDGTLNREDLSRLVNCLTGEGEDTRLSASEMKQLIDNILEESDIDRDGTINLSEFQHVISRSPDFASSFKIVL
(In qHTS, concentration-response curves come from the screen itself.)

For `CS(=O)(=O)N(Cc1ccco1)CC(O)Cn1c2ccccc2c2ccccc21` (stereo not drawn), the Potency result in test [1] and in test [2] was “inactive” in each case.

In the case of `O=C(Nc1cccc(Br)c1)c1cccc(S(=O)(=O)N2CCCCCC2)c1`, the Potency entry in test [1] and in test [2] was “inactive” in each case.

Turning to `O=C(NOCC(O)CO)c1cc(Br)c(F)c(F)c1Nc1ccc(I)cc1F` (stereo not drawn), the Potency result in test [1] and in test [2] was “inactive” throughout.

`N[C@H](CSC(c1ccccc1)(c1ccccc1)c1ccccc1)C(=O)O`: the Potency entry in test [1] and in test [2] was “inactive” each time.

For the compound `CC1(C)CCC(CN2CCN(c3ccc(C(=O)NS(=O)(=O)c4ccc(NCC5CCOCC5)c([N+](=O)[O-])c4)c(Oc4cnc5[nH]ccc5c4)c3)CC2)=C(c2ccc(Cl)cc2)C1`, the Potency entry in test [1] and in test [2] was “inactive” in each case.

As for `O=C1C(Cl)=C(NCCN2CCOCC2)C(=O)c2ncccc21`, the Potency in test [1] is 2.94 µM (active). In addition, in test [2], the Potency result was “inactive”.

For `CCOC(=O)C1=C(N)Oc2ccc(Br)cc2C1C(C#N)C(=O)OCC` (stereo not drawn), the Potency entry in test [1] and in test [2] was “inactive” each time.

For the compound `CC#CCn1c(N2CCC[C@@H](N)C2)nc2c1c(=O)n(Cc1nc(C)c3ccccc3n1)c(=O)n2C`, the Potency entry in test [1] and in test [2] was “inactive” each time.

For the compound `COc1cccc([C@@H](C)NCCCc2ccccc2Cl)c1`, the Potency entry in test [1] and in test [2] was “inactive” throughout.
